This is a sample that favours compounds with a hit; in the whole collection about 7.3% have one here.
NPC1 promoter act: qHTS Assay for NPC1 Promoter Activators; Huh7 NPC1 promoter luciferase reporter, 24 h; Potency, µM (doses to about 9.22 µM), most hits filed as activators; hit rate 2.4% among 320,000; also: nearly all actives have a fitted effect of over 60% in size
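Stably transfected Huh7 (NPC1 promoter→luciferase), 1500 cells/well in Opti-MEM + 10% FBS, 2 h settle, then compound 24 h at 37 °C. Luminescence after 10 min with Amplite reagent.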
FLuc modulator: qHTS profiling assay for firefly luciferase inhibitor/activator using purifed enzyme and Km concentrations of substrates (counterscreen for miR-21 project). Luciferin 4-monooxygenase (Photinus pyralis), P08659. purified FLuc, Km substrates, luminescence inhibition. Potency, µM (titrated, usually from 57.5 µM), actives largely listed as inhibitors. hit rate 6.9% among 360,000. AID 588342, 2011; also: nearly all actives have a fitted effect of over 55% in size
Target sequence (P08659 whole entry, looked up): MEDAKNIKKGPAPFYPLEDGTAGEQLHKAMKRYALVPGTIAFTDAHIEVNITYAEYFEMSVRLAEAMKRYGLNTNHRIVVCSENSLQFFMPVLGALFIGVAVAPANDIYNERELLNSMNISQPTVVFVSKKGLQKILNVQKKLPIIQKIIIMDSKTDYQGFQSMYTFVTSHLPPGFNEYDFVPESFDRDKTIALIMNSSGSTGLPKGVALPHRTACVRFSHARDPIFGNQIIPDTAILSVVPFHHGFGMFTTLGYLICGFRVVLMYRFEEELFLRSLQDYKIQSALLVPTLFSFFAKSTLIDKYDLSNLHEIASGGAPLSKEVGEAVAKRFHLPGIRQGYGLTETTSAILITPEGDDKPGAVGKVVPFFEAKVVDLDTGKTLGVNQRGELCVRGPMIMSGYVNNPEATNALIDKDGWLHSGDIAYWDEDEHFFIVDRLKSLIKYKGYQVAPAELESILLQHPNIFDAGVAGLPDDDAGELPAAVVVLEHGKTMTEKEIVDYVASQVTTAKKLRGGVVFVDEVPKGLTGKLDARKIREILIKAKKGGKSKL
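Biochemical qHTS of compounds, final roughly 60 µM downward over six points, against 10 nM purified firefly luciferase using Km concentrations of substrates (10 uM D-luciferin, 10 uM ATP) in Tris acetate pH 7.5 buffer; luminescence output.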
ELG1 genotox: qHTS screen for small molecules that induce genotoxicity in human embryonic kidney (HEK293T) cells expressing luciferase-tagged ELG1; HEK293T ELG1-luciferase reporter, luminescence, 16 h; Potency, µM (highest dose often 46 µM), usual class: activators; hit rate 1.3% among 330,000; also: nearly all actives have a fitted effect of over 60% in size
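HEK293T cells expressing luciferase-tagged ELG1 were treated with compound or DMSO for 16 hr at 37°C. Luciferase activity was then read after 30 min with ONE-Glo at room temperature; rising signal flags genetic stress.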
SMN2 splice enh: qHTS Assay for Enhancers of SMN2 Splice Variant Expression | HEK293 SMN2-luciferase splicing reporter, luminescence, 30-36 h | Potency, µM (top dose mostly 46.1 µM), actives largely listed as activators | hit rate 2.8% among 210,000 | AID 1458, 2008; also: nearly all actives have a fitted effect of over 55% in size
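HEK293 cells carry an SMN2 […]–luciferase reporter in which exon 7 inclusion puts luciferase in frame. Cells were plated 10-12 h before compound addition, then incubated 30-36 h at 37C. ONE-Glo luminescence was read; sodium butyrate at 4.5 mM final served as control.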
p53 reactivation: qHTS assay for re-activators of p53 using a Luc reporter; Potency, µM (highest dose often 92.2 µM), hits mostly activators; hit rate 0.063% among 320,000; H1299 p53-A138V BP100-luciferase reporter, luminescence, 24 h; also: nearly all actives have a fitted effect of over 45% in size
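p53-null H1299 cells stably carrying temperature-sensitive p53-A138V and a BP100-luciferase reporter were pinned with compounds (4-point, 1:5 series) and held 24 hrs at 37 deg C. Luminescence was read 10 min after detection reagent.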
Rab9 promoter act: qHTS Assay for Rab9 Promoter Activators; AID 485297, 2010; hit rate 2.8% among 320,000; Huh7 Rab9 promoter-luciferase reporter, luminescence, 24 h; Potency, µM (series often up to 9.22 µM), actives largely listed as activators; also: nearly all actives have a fitted effect of over 60% in size
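Cells were plated at 1500 per well in reduced-serum medium with 10% FBS and left 2 h. Compound in DMSO was then added for 24 h at 37 °C. Reporter signal was read by luminescence after 10 min with luciferase detection reagent.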
Hits are given with their value; 0 = inactive; ? = inconclusive; - = no result shown; [ ] = remark or other dose. Calls follow the shape of the dose curve; as a rule, active = well fitted curve in the direction sought with a large enough effect; inconclusive = small, poorly fitted or top-dose-only effect, or another doubt; inactive = no such curve, though single readings can be large; an effect the other way counts as inactive or inconclusive.

SMILES	NPC1 promoter act	FLuc modulator	ELG1 genotox	SMN2 splice enh	p53 reactivation	Rab9 promoter act
CCOC(=O)c1ccc(NC(=O)CC2Nc3cc(C)c(C)cc3NC2=O)cc1 (configuration not stated)	-	0	-	0	-	-
O=C(Nc1cccc(C(F)(F)F)c1)c1cc[n+]([O-])cc1	0	0	0	-	0	0
COc1ccc(C(=O)c2c(O)cc(-c3ccc(OC)cc3)oc2=O)cc1	0	17µM	0	0	0	0
COc1ccc(-c2nc(-c3cccnc3)no2)cc1OC	?	17µM	?	-	0	?
O=C(Nc1nc2ccsc2c(=O)s1)c1ccco1	?	15.1µM	?	-	0	?
Cc1nn(-c2ccccc2)c(C)c1/C=N/NC(=O)c1ccccc1O	0	1.9µM	0	-	0	0
Cc1nnc(SCC(=O)Nc2nc(-c3ccc(F)cc3)cs2)[nH]c1=O	0	17µM	0	0	0	0
CC(C)CN(CC#N)CC(C)C	-	-	-	0[9.22 µM]	-	-
C(=N\Nc1nc2ccccc2[nH]1)/c1ccc2c(c1)OCCO2	?	0.76µM	?	-	0	1.4µM
O=C(O)C(=O)/C(=C\c1ccc(Cl)cc1)c1ccc2ccccc2n1	0	?	?	12.6µM	0	0
O=C(NC(=Nc1nc2ccccc2o1)NC(=O)c1ccccc1)c1ccccc1	0	0	?	?	0	?
CN(Cc1cccs1)C(=O)CCCc1c[nH]c2ccccc12	0	26.9µM	?	?	0	3.16µM
COc1ccccc1Nc1nc(-c2cccs2)cs1	0	4.8µM	?	11µM	?	?
CCOc1ccc(-c2oc3cc(Cl)ccc3c(=O)c2O)cc1OC	-	0	-	0	-	-
COc1cccc(C(=O)Nc2ccc(S(=O)(=O)Nc3onc(C)c3C)cc2)c1	0	?	0	0	0	0
COc1ccc(C(=O)Nc2ccccc2-c2nc(-c3ccc(OC)cc3)no2)cc1	-	0	-	-	-	-
CCc1ccc(/C=N/NC(=O)Cc2cccn2C)cc1	?	24µM	0	-	0	?
COCCOC(=O)c1c(C)oc2ccc(OC(=O)c3c(OC)cccc3OC)cc12	0	0	0	0	0	0
Cc1cccc2cc3ccc4ccccc4c3cc12	-	-	-	0[9.22 µM]	-	-
Cc1ccc(C(=O)Nc2onc3c2CCCC3)cc1	-	0.3µM	-	2.5µM	-	-
COc1ccc(-n2c(C)cc(/C=C3\SC(=S)NC3=O)c2C)cc1	?	5.36µM	0	-	0	?
CCOc1ccc(C(=O)CCN2CCCCCC2)cc1	0	0	0	0	0	0
CCOc1ccc(CCNC(=O)C(O)c2ccccc2)cc1 (configuration not stated)	0	0	0	-	0	0
CCOC(=O)c1c(-c2ccccc2)csc1NC(=O)c1cc(-c2ccc(Cl)cc2)on1	-	0	-	0	-	-
Cc1ccc2c(c1)c1c(c(=O)n(-c3ccccc3)c(=O)n1CC(=O)c1ccc(F)cc1)n2C	-	0	-	-	-	-
CCOc1ccc(-c2ccc(CO)o2)cc1N	-	15.1µM	-	-	-	-
CCN(CC)c1ccc(NC(=O)Nc2cccc3ccccc23)cc1	?	2.1µM	0	-	0	0
CCN1CCN(c2ccc(N=Cc3ccccc3O)cc2)CC1	0	21µM	0	0	0	0
Cc1nc(C(C)NC(=O)CCc2nnc(CCCc3ccccc3)o2)c(C)s1 (configuration not stated)	?	15µM	?	16µM	0	2.8µM
COc1ccc(-c2csc(N3C(=O)C4C5c6ccccc6C(c6ccccc65)[C@@H]4C3=O)n2)cc1 (some centres not stated)	0	0	0	0	0	0

Source: PubChem
